{"source": "paper PMC4336329", "about": "(PLoS ONE, 2015)", "note": "About 14,000 (4.5%) of roughly 310,000 compounds showed an effect of 50% or more. Effects have a minus sign here. The sample as a whole holds a higher share of strong results than the screen did.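 Note: peak tail current of the secondary pulse compared with the same well before compound.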"}
{"biological_target": "human ether-à-go-go-related gene (hERG) potassium channel (human, UniProt Q12809)", "sequence (Q12809 whole entry, looked up)": "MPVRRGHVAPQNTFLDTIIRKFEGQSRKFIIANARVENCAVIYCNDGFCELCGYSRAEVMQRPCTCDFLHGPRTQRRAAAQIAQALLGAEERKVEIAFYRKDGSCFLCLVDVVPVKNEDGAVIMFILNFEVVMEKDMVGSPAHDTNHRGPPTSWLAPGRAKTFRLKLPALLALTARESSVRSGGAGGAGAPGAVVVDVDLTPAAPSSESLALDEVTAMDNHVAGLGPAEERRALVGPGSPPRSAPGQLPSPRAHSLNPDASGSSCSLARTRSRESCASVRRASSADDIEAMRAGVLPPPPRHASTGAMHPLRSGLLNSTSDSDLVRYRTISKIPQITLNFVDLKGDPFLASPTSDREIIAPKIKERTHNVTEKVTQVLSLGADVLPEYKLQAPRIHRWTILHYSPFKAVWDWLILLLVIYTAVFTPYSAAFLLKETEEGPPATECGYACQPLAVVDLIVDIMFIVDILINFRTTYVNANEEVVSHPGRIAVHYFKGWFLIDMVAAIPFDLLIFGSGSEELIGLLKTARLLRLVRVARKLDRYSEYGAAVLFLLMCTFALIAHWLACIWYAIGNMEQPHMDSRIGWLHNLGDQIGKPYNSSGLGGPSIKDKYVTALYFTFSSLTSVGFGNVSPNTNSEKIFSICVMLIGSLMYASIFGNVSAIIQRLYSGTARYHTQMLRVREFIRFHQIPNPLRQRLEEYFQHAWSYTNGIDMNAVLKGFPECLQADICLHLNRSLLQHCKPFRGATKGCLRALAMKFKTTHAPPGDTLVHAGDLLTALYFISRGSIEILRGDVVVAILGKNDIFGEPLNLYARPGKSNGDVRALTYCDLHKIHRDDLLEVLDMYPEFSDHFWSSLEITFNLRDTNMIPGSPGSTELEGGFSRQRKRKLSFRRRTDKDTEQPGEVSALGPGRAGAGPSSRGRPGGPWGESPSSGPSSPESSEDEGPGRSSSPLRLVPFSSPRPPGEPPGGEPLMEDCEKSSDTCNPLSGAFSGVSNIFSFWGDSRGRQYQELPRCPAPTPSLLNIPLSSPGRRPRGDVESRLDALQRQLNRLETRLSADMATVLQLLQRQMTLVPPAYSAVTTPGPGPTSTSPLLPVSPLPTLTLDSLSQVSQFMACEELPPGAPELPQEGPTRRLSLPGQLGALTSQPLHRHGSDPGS", "assay": "primary screen, population patch clamp on CHO cells stably expressing hERG; higher = less effect of the substance", "units": {"hERG current change (%, negative = inhibition) at 10uM": "%"}}
{"smiles": "CCCC(NC(=O)COc1cc2c(c3oc(=O)cc(C)c13)CCC(C)(C)O2)C(=O)O", "note": "(stereo not shown)", "hERG current change (%, negative = inhibition) at 10uM": 18.4}
{"smiles": "Br.CCCN(CCC)[C@@H]1CCc2cccc(O)c2C1", "hERG current change (%, negative = inhibition) at 10uM": -34.4}
{"smiles": "CSc1ccc(C2Nc3ccccc3-c3cc(C)nn32)cc1", "note": "(stereo not shown)", "hERG current change (%, negative = inhibition) at 10uM": -3.75}
{"smiles": "Nc1cc(C(=O)N2CCN(c3ccc([N+](=O)[O-])cc3)CC2)ccc1N1CC2CC(C1)c1cccc(=O)n1C2", "note": "(stereo not shown)", "hERG current change (%, negative = inhibition) at 10uM": -35.3}
{"smiles": "CN(C)CCn1c(=O)n(-c2cccc(Cl)c2)c(=O)c2c3c(sc21)CCCCC3", "hERG current change (%, negative = inhibition) at 10uM": -20.7}
{"smiles": "O=C(CN1CCC(N2CCCCC2)CC1)N1CCCc2ccccc21.O=C(O)C(=O)O", "hERG current change (%, negative = inhibition) at 10uM": 20.7}
{"smiles": "CC(=O)c1sc(NC(=O)c2cc(S(=O)(=O)N3CCOCC3)ccc2F)nc1C", "hERG current change (%, negative = inhibition) at 10uM": -1.54}
{"smiles": "CCCCCCn1c(SCC(=O)OC)nc2c1c(=O)[nH]c(=O)n2C", "hERG current change (%, negative = inhibition) at 10uM": -70.1}
{"smiles": "CCC(=O)c1ccc(N2CCN(C(=O)c3ccccc3Br)CC2)c(F)c1", "hERG current change (%, negative = inhibition) at 10uM": -26.8}
{"smiles": "C=CCn1c(-c2ccc(Cl)cc2)c[nH]c1=S", "hERG current change (%, negative = inhibition) at 10uM": 19.4}
{"smiles": "FC(F)(F)c1ccccc1CNCc1ccncc1", "hERG current change (%, negative = inhibition) at 10uM": 4.43}
{"smiles": "Cc1nc2sccn2c(=O)c1S(=O)(=O)N1CCN(c2cccc(Cl)c2)CC1", "hERG current change (%, negative = inhibition) at 10uM": -0.478}
{"smiles": "O=C(c1ccc(N2CCCS2(=O)=O)cc1)N1CCN(c2ccc(F)cc2)CC1", "hERG current change (%, negative = inhibition) at 10uM": -28.9}
{"smiles": "O=C(CCCN1C(=O)/C(=C/c2cccs2)SC1=S)NNC(=O)c1ccccc1O", "hERG current change (%, negative = inhibition) at 10uM": 4.76}
{"smiles": "O=C(NC1CCCN(c2ccc(C(F)(F)F)cn2)C1)c1cc(Cl)ccc1F", "note": "(stereo not shown)", "hERG current change (%, negative = inhibition) at 10uM": 5.34}
{"smiles": "CCOC(=O)C1=C(COC(=O)C2CC(=O)N(c3ccc(C)cc3)C2)NC(=O)NC1C", "note": "(stereo not shown)", "hERG current change (%, negative = inhibition) at 10uM": -7.55}
{"smiles": "Cc1cccc(N=Nc2ccc(O)c3ncccc23)c1", "hERG current change (%, negative = inhibition) at 10uM": -8.51}
{"smiles": "CN(C1CCCC1)C1CCN(C(=O)CNC(=O)/C=C/c2ccc(F)cc2)CC1", "hERG current change (%, negative = inhibition) at 10uM": -62.6}
{"smiles": "COc1ccc(S(=O)(=O)NCc2cccnc2)cc1NC(=O)c1ccc(Cl)cc1", "hERG current change (%, negative = inhibition) at 10uM": -52.2}
{"smiles": "Cn1c(CNc2nc3ccccc3n2C)nc2ccccc21", "hERG current change (%, negative = inhibition) at 10uM": -15.2}
{"smiles": "S=c1[nH]nc(-c2ccncc2)n1/N=C/C(Cl)=C\\c1ccccc1", "hERG current change (%, negative = inhibition) at 10uM": 23.3}
{"smiles": "Cn1nc(C(=O)Nc2nc3ccccc3[nH]2)c2ccccc2c1=O", "hERG current change (%, negative = inhibition) at 10uM": -47.1}
{"smiles": "N#Cc1ccc(S(=O)(=O)N2CCN(Cc3cccs3)CC2)cc1", "hERG current change (%, negative = inhibition) at 10uM": -61.2}
{"smiles": "CN1CCN(c2ccccc2NC(=O)COc2ccc(Br)cc2)CC1", "hERG current change (%, negative = inhibition) at 10uM": -58}
{"smiles": "CC(Sc1ccccc1)C(=O)NCC(c1ccco1)N1CCCCC1", "note": "(stereo not shown)", "hERG current change (%, negative = inhibition) at 10uM": -9.36}
{"smiles": "CCc1ccc(Sc2cc(C(=O)NCCN3CCOCC3)c3ccccc3n2)cc1", "hERG current change (%, negative = inhibition) at 10uM": -56.2}
{"smiles": "O=C(OCC(=O)N1CCCCC1)c1ccc2c(c1)C(=O)N(Cc1ccco1)C2=O", "hERG current change (%, negative = inhibition) at 10uM": -28}
{"smiles": "Cc1cccc(Nc2nc(NCc3ccco3)c3ccccc3n2)c1.Cl", "hERG current change (%, negative = inhibition) at 10uM": -12.2}
{"smiles": "COc1ccc(NC(=O)CC2C(=O)N(c3ccccc3)C(=O)N2CCc2cccs2)cc1", "note": "(stereo not shown)", "hERG current change (%, negative = inhibition) at 10uM": -32.9}
{"smiles": "CCN(CC(=O)NCc1cccs1)C(=O)c1ccccc1F", "hERG current change (%, negative = inhibition) at 10uM": 9.12}
{"smiles": "Cc1cccc(Cn2c(N3CCN(CCO)CC3)nc3c2c(=O)[nH]c(=O)n3C)c1", "hERG current change (%, negative = inhibition) at 10uM": -23.5}
{"smiles": "O=C(CCCNS(=O)(=O)c1cccs1)N1CCN(c2ccc(F)cc2)CC1", "hERG current change (%, negative = inhibition) at 10uM": -43.2}
{"smiles": "COc1cccc(-c2ccc(=O)n(CC(=O)Nc3ccc(C(=O)N4CCCC4)cc3)n2)c1", "hERG current change (%, negative = inhibition) at 10uM": -15.4}
{"smiles": "NC(=O)CSc1nnc(-c2ccccn2)n1Cc1ccco1", "hERG current change (%, negative = inhibition) at 10uM": 4.36}
{"smiles": "NC(=O)c1coc(-c2ccccc2)n1", "hERG current change (%, negative = inhibition) at 10uM": 12.9}
{"smiles": "COc1ccc(OC)c(CCNC(=O)Cn2nc(C)c3c(C)n(-c4ccccc4)nc3c2=O)c1", "hERG current change (%, negative = inhibition) at 10uM": 5}
{"smiles": "Cc1ccc(CN2C(=O)C(C)Nc3ncnc(N4CCN(c5ccccn5)CC4)c32)cc1.O=C(O)C(F)(F)F", "note": "(stereo not shown)", "hERG current change (%, negative = inhibition) at 10uM": -56.1}
{"smiles": "O=C(c1cc2nc(-c3ccco3)cc(C(F)(F)F)n2n1)N1CCN(c2ccc(F)cc2)CC1", "hERG current change (%, negative = inhibition) at 10uM": -34.5}
{"smiles": "CCN1C(=O)CC(C(=O)Nc2ccc(F)cc2)SC1=Nc1ccc2c(c1)OCO2", "note": "(stereo not shown)", "hERG current change (%, negative = inhibition) at 10uM": -13.5}
{"smiles": "OCC[C@H]1C[C@H](O)[C@@H](O)[C@@]2(CCCO2)O1", "hERG current change (%, negative = inhibition) at 10uM": 20.1}
{"smiles": "CN(CC(=O)Nc1ccccc1Br)C(=O)c1ccccc1-c1nc2ccccc2s1", "hERG current change (%, negative = inhibition) at 10uM": -26.3}
{"smiles": "Cc1ccc(-n2ncc3c2CCCC3NC(=O)c2ocnc2C)cc1C", "note": "(stereo not shown)", "hERG current change (%, negative = inhibition) at 10uM": 1.26}
{"smiles": "CC(=O)NC(Cc1ccc(F)c(F)c1)C(=O)NC1CCN(C(=O)c2ccc(C)cc2)CC1", "note": "(stereo not shown)", "hERG current change (%, negative = inhibition) at 10uM": -12.9}
{"smiles": "Cc1ccc(S(=O)(=O)N(CCC(=O)O)c2ccccc2)cc1", "hERG current change (%, negative = inhibition) at 10uM": -10.5}
{"smiles": "COc1ccc(S(=O)(=O)N(CC(=O)Nc2ccc3c(c2)OCO3)c2ccccc2OC)cc1", "hERG current change (%, negative = inhibition) at 10uM": 18.5}
{"smiles": "NC(=O)COC(=O)c1c2c(nc3ccccc13)CCC2", "hERG current change (%, negative = inhibition) at 10uM": 9.85}
{"smiles": "O=C(NCC(c1cccnc1)N1CCN(c2ccc(F)cc2)CC1)c1ccc2c(c1)OCO2", "note": "(stereo not shown)", "hERG current change (%, negative = inhibition) at 10uM": -65.3}
{"smiles": "Cc1cc(C)n(-c2ccc(Cl)c(C(=O)OCC(=O)N3CCCCC3C)n2)n1", "note": "(stereo not shown)", "hERG current change (%, negative = inhibition) at 10uM": -4.12}
{"smiles": "CN1CCN(S(=O)(=O)c2cccc(C(=O)N(C)Cc3cccs3)c2)CC1", "hERG current change (%, negative = inhibition) at 10uM": -7.83}
{"smiles": "COCC(=O)N1CCC(Oc2ccc(C(=O)NC3Cc4ccccc4C3)cc2)CC1", "hERG current change (%, negative = inhibition) at 10uM": -3.57}
{"smiles": "Cc1ccc(-n2[nH]c(C)c(C=NCc3ccncc3)c2=O)cc1", "hERG current change (%, negative = inhibition) at 10uM": -54.5}
{"smiles": "O=C(C1=C[C@@H](C2CCCCC2)C[C@@H](OCCCCO)O1)N1CCN(Cc2ccc3c(c2)OCO3)CC1", "hERG current change (%, negative = inhibition) at 10uM": -45.1}
{"smiles": "COc1ccc(C(=O)N(C)C2CCCCC2)cc1S(=O)(=O)N1CCOCC1", "hERG current change (%, negative = inhibition) at 10uM": -3.28}
{"smiles": "O=S(=O)(c1ccc(SCc2ccccc2)nc1)N1CCCCC1", "hERG current change (%, negative = inhibition) at 10uM": 4.03}
{"smiles": "Cc1ccc(S(=O)(=O)NC(CC(=O)NCc2ccco2)c2ccco2)cc1", "note": "(stereo not shown)", "hERG current change (%, negative = inhibition) at 10uM": -0.749}
